# Measurements taken from PubChem BioAssay (EPA / NIEHS).
# Inconclusive results are not listed. Active and inactive are the calls of the source. How the source made its calls: active means hit-call score of the fitted dose curve at least 0.9, where 1 is the maximum; inconclusive means response in the unintended direction; inactive means score below 0.9.
# Read-out: alkyl and aryl transferase (GSTA2), GSTA2 (gene 2939)
# Assay: CLD_GSTA2_48hr: CellzDirect (CLD) Gene Expression Assay for alkyl and aryl transferase (GSTA2) at 48 hours (AID 2283708);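 further: active means mRNA induction above DMSO vehicle baseline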
# How it was run: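 Primary human hepatocytes dosed daily for two days (0.2% DMSO vehicle), harvested at 48 h. GSTA2 mRNA induction measured by quantitative nuclease protection assay with chemiluminescent imaging, fitted for gain of signal relative to DMSO.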
SMILES,outcome,AC50
CSC1=N[C@@](C)(c2ccccc2)C(=O)N1Nc1ccccc1,inactive,–
O=[N+]([O-])c1cc(C(F)(F)F)c(Cl)c([N+](=O)[O-])c1Nc1ncc(C(F)(F)F)cc1Cl,inactive,–
Nc1c(Cl)cc([N+](=O)[O-])cc1Cl,inactive,–
CCOP(=O)(OCC)Oc1cc(C)nc(C(C)C)n1,inactive,–
CC(=NC#N)N(C)Cc1ccc(Cl)nc1,inactive,–
CCOP(=S)(Oc1cnc(C(C)(C)C)nc1)OC(C)C (configuration not stated),–,20 µM (active)
COc1cc(OC)nc(Sc2cccc(Cl)c2C(=O)O)n1,inactive,–
C#CC(C)(C)NC(=O)c1cc(Cl)cc(Cl)c1,inactive,–
CCCCN(CC)c1c([N+](=O)[O-])cc(C(F)(F)F)cc1[N+](=O)[O-],inactive,–
CCCCOC(=O)c1ccccc1C(=O)O,inactive,–
CN1COCN(Cc2cnc(Cl)s2)C1=N[N+](=O)[O-],inactive,–
CC(C)[C@H](C(=O)O[C@H](C#N)c1cccc(Oc2ccccc2)c1)c1ccc(Cl)cc1,inactive,–
CCOP(=S)(OCC)SCCSCC,inactive,–
CCCCOC(=O)[C@@H](C)Oc1ccc(Oc2ccc(C#N)cc2F)cc1,inactive,–
CN(C)NC(=O)CCC(=O)O,inactive,–
CNC(=O)Oc1cccc2c1OC(C)(C)O2,inactive,–
C[N+]1(C)CCCCC1,inactive,–
CC(C)=CC1C(C(=O)OCN2C(=O)C3=C(CCCC3)C2=O)C1(C)C (configuration not stated),inactive,–
C=C(C)[C@H]1Cc2c(ccc3c2O[C@@H]2COc4cc(OC)c(OC)cc4[C@@H]2C3=O)O1,–,0.66 µM (active)
CCCOc1nn(C(=O)NS(=O)(=O)c2ccccc2C(=O)OC)c(=O)n1C,inactive,–
COP(=O)(OC)OC(Br)C(Cl)(Cl)Br (configuration not stated),inactive,–
CC(C1CC1)C(O)(Cn1cncn1)c1ccc(Cl)cc1 (configuration not stated),inactive,–
CCOP(=S)(OCC)Oc1ccc2c(C)c(Cl)c(=O)oc2c1,inactive,–
FC(F)C(F)(F)OCC(Cn1cncn1)c1ccc(Cl)cc1Cl (configuration not stated),inactive,–
COP(=O)(NC(C)=O)SC (configuration not stated),inactive,–
CN(C)[C@@H]1C(=O)C(C(N)=O)=C(O)[C@@]2(O)C(=O)C3=C(O)c4c(O)cccc4[C@@](C)(O)[C@H]3[C@H](O)[C@@H]12,inactive,–
COc1cccc(C(=O)NN(C(=O)c2cc(C)cc(C)c2)C(C)(C)C)c1C,inactive,–
